# Screening data as filed in PubChem BioAssay.
# Compounds with a hit are over-represented: about 7.8% of the library has one in this group of screens.
# VACV mCherry inh: qHTS for Stage-Specific Inhibitors of Vaccinia Orthopoxvirus: mCherry Reporter Primary qHTS; Vaccinia virus mCherry reporter infection, fluorescence; Potency, µM (titrated, usually from 36.5 µM), for the others: top-dose activity change, negative = inhibition, hits mostly inhibitors; 0.63% of 310,000 active; AID 720579, 2013; calls by dose curve; tested in A549 cells; note: potency is the fitted concentration of half-maximal effect; nearly all actives have a fitted effect of over 35% in size
# LASV entry inh: qHTS for Inhibitors of binding or entry into cells for Lassa Virus. Lassa virus pseudotype entry inhibition, cell reporter. Potency, µM (top dose mostly 37.9 µM), for inactives: top-dose activity change, negative = inhibition, actives largely listed as inhibitors. 1.2% of 300,000 active; calls by dose curve; tested in HEK293 cells; note: potency is the fitted concentration of half-maximal effect; nearly all actives have a fitted effect of over 50% in size
# HCMV antiviral: qHTS Assay for inhibitors of the human cytomegalovirus (HCMV); HFF cells, HCMV-luciferase reporter, 72 h; active compounds read low; activity change, negative = inhibition, % at 57.5 µM; AID 1259415, 2018; 4.5% of 410,000 active; in the data active = activity change below about -60%; inconclusive = no clear call, values can overlap the other calls; inactive = above about -39%
#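 Steps: HFFs plated, 16 h 37C; compounds added; HCMV-luciferase added to MOI 1 PFU/cell; 72 h 37C; OneGlo reagent, 5 min room temperature; luminescence read, normalized to controls.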
# Vaccinia Venus: qHTS for Stage-Specific Inhibitors of Vaccinia Orthopoxvirus: Venus Reporter Primary qHTS | Potency, µM (series often up to 36.5 µM), for the others: at the top dose activity change, negative = inhibition, usual class: inhibitors | 0.46% of 330,000 active | Vaccinia virus Venus reporter expression, fluorescence; calls by dose curve; tested in A549 cells; note: potency is the fitted concentration of half-maximal effect; nearly all actives have a fitted effect of over 30% in size
# MARV entry inh: qHTS for inhibitors of binding or entry into cells for Marburg Virus; Marburg virus pseudotyped entry inhibition, cell reporter; 1.8% of 300,000 active; AID 540276, 2011; Potency, µM (top dose mostly 37.8 µM), for inactives: at the highest dose activity change, negative = inhibition, actives largely listed as inhibitors; calls by dose curve; tested in HEK293 cells; note: potency is the fitted concentration of half-maximal effect
# HCV inhibitor: qHTS Assay for Inhibitors of Hepatitis C Virus (HCV). Huh7.5.1 HCVcc-Cre infection, luciferase reporter, 44 h. Potency, µM (highest dose often 41.8 µM), inactives show at the top dose activity change, negative = inhibition, usual class: inhibitors. 3.4% of 340,000 active. AID 651820, 2012; active = well fitted inhibition curve with a large enough effect; inconclusive = small, poorly fitted or top-dose-only effect, or another doubt; inactive = no such curve, though single readings can be large or run the other way; note: potency is the fitted concentration of half-maximal effect
#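 After 44 h co-culture of compound, cells and HCVcc-Cre (~0.5 moi), substrate is added for 15 min at room temperature and luciferase measured over 15 sec. Cells were seeded at 1,000/well and pre-cultured 4 h.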
# * marks the source's active call; other numbers are inactive results; i = inactive; ? = inconclusive; . = no result shown; [ ] = another dose, or the depositor's remark. % is set by controls: 0 for no effect and ±100 for the full control effect.
SMILES,VACV mCherry inh,LASV entry inh,HCMV antiviral,Vaccinia Venus,MARV entry inh,HCV inhibitor
O=C(Nc1nc2ccccc2n1CCN1CCOCC1)c1ccc(Cn2cc([N+](=O)[O-])cn2)o1,-17%,?,-10,-19%,?,-12%
COC1=CC(=O)[C@]2(C=C1OC)OC[C@@H]1Oc3c(ccc4c3C=CC(C)(C)O4)C(=O)[C@@H]12,?,.,-93*,-25%,.,-28%
Cc1ccc2c(c1)c1c(n2C)C(=O)CCC1,-8%,5%,-7,-12%,10%,4µM*
N[C@H](Cn1ccc(=O)[nH]c1=O)C(=O)O,.,.,.,.,3%,.
COc1ccc(C(=O)N2CCN(c3ccc(NC(=O)c4ccco4)cc3)CC2)cc1,-8%,-15%,-76*,-20%,-1%,-7%
COc1ccc2nc(C)cc(SCC(=O)N/N=C/c3ccco3)c2c1,-22%,.,-26,-21%,8.9µM*,-27%
Cc1cc(Cl)nc2ccc(Cc3ccc4nc(Cl)cc(C)c4c3)cc12,i,.,37,-24%,.,10µM*
COC(=O)[C@@H]1C[C@H](NC(=O)c2cc(C(F)(F)F)ccc2Cl)CN1Cc1cccc(O)c1,-6%,.,.,8%,.,.
COc1ccc(-c2noc(-c3cccc(Cl)c3)n2)cc1OC,-16%,17%,8,-6%,?,-19%[0.335 µM]
COCC(=O)Nc1cc(C(=O)N2CCN(C3CCCC3)C(=O)C2)c2c(c1)nc(-c1ccncc1)n2C,-9%,.,.,4%,.,.
COc1cccc(CNC(=O)c2ccc3nc(-c4ccccc4)c(-c4ccccc4)nc3c2)c1OC,-22%,?,5,-17%,.,.
COc1cc(OC)c(N(C)S(=O)(=O)c2cccc(C(=O)OCC(=O)c3c[nH]c4ccccc34)c2)cc1Cl,-25%,?,?,-25%,?,?
CCc1ccc(C(=O)c2cn(CC(=O)Nc3ccc4c(c3)OCO4)c3ccc(CC)cc3c2=O)cc1,-27%,3%[46.1 µM],-88*,-29%,8%[46.1 µM],.
O=C(Nc1cc(-c2ccc(Cl)cc2)no1)c1ccc(F)cc1,-18%,?,2,-5%,27%[46.1 µM],.
O=C(CSCc1nc2cccnc2n1C1CCCCC1)NCc1cccc(Br)c1,i,-20%[46.1 µM],0,-10%,.,.
O=C(Cc1ccc(F)cc1)NCc1nc2cccnc2n1Cc1ccc(F)cc1,-12%,-2%[46.1 µM],-23,0%,.,.
COc1ccc(C(=O)NCCCNC(=O)c2cccnc2)cc1OC,7%,6%[46.1 µM],-7,8%,2%[46.1 µM],1%
CN([C@H]1CCS(=O)(=O)C1)S(=O)(=O)c1cccc2nsnc12,.,.,.,.,21%,.
Cc1ccc(NC(=S)N/N=C/c2ccc([N+](=O)[O-])s2)cc1,10µM*,18µM*,-74*,?,?,?
Cc1cccc(C(=O)NCC(=O)OCC(=O)c2ccc3ccccc3c2)c1,37%,.,.,8%,.,.
CC(=O)c1cc(-c2ccccc2)n(CCC(=O)NC2CCCCCCC2)c1C,i,6%,-33,?,-67%,?
N#C/C(=N\Nc1cccc([N+](=O)[O-])c1)C(=O)c1ccc(Br)cc1,1.8µM*,.,-101*,?,?,10µM*
COc1cccc(-c2c(NC(=O)c3ccco3)oc3ccccc3c2=O)c1,11%,.,-18,-2%,.,0.32µM*
O=C(Nc1cccc(C(=O)OCc2cc(=O)n3c4c(sc3n2)CCCC4)c1)c1ccc(Cl)cc1,-16%,2%[46.1 µM],?,-18%,.,.
Cc1ccc(S(=O)(=O)NCCC(=O)NNC(=O)c2ccccc2O)cc1C,-27%,-2%,-14,-21%,0%,3.2µM*
SMILES,VACV mCherry inh,LASV entry inh,HCMV antiviral,Vaccinia Venus,MARV entry inh,HCV inhibitor
Cc1cccc(CSc2ncc(Cl)c(C(=O)Nc3nc4ccc(F)cc4s3)n2)c1,-15%,5%[46.1 µM],13,-12%,-11%[46.1 µM],.
O=C(c1ccc2c(c1)N(Cc1cccc(Cl)c1)C(=O)c1ccccc1S2(=O)=O)N1CCCCC1,-14%,?,-73*,-12%,.,.
CC(C)CC(=O)NC(=S)N1CCN(c2ccc([N+](=O)[O-])cc2Cl)CC1,.,1%,-67*,.,-3%,0%
Cc1noc(C)c1S(=O)(=O)N(C)C[C@H]1Oc2ccc(NS(=O)(=O)c3ccc(F)cc3)cc2C(=O)N([C@H](C)CO)C[C@@H]1C,i,.,-17,-4%,.,-11%
O=C(NCc1ccccc1F)C1CCCN(S(=O)(=O)c2ccc(-n3cnnn3)cc2)C1 (stereo not given),i,-16%,-77*,-17%,8%[46.1 µM],3%
Cc1sc(NC(=O)c2cc(-c3ccccc3)nc3ccccc23)c(C(N)=O)c1C,-18%,-15%,-32,-17%,?,13µM*
CCOc1ccc(N(C)S(=O)(=O)c2cc(-c3cc(C)no3)ccc2CC)cc1,-16%,?,-90*,-13%,?,?
CN(Cc1cccs1)C(=O)c1ccc(S(=O)(=O)NCc2ccco2)cc1,.,.,-18,.,.,7%
CN(C)c1ccc(/C=N/n2c(COc3ccccc3)n[nH]c2=S)cc1,-9%,0.92µM*,-26,-9%,5%,16%
Cc1cc(C(F)(F)F)nc(SCC(=O)NC2CC3CCC2C3)n1 (stereo not given),i,19%,-68*,-17%,2%,0%
CCn1c(SCc2cccc(Br)c2)nnc1-c1nonc1NC(C)=O,-15%,9%[46.1 µM],-14,-21%,3%[46.1 µM],.
CCOc1ccc(N2CC(NC(=O)c3ccc(S(=O)(=O)N4CCCCC4)cc3)CC2=O)cc1 (stereo not given),-14%,-8%[46.1 µM],-25,-19%,.,.
CCOc1ccc(-n2nc3ccc(N)cc3n2)cc1,.,.,-93*,.,.,-26%
CC12CCC(=O)N1C(C(=O)Nc1nc(-c3ccccc3Cl)cs1)CS2 (stereo not given),?,-19%,2,?,?,10µM*
CCCC[C@H]1COCCS(=O)(=O)N1Cc1ccc(C)cc1,?,.,?,2.2µM*,.,-18%
N#Cc1cc(-c2ccc(Cl)cc2)cn(Cc2c(Cl)cccc2Cl)c1=O,.,-3%,-89*,.,-1%,4%
COc1cc(C2c3c(oc4ccccc4c3=O)C(=O)N2c2nncs2)cc(OC)c1OC (stereo not given),-8%,?,-12,-3%,0%[46.1 µM],.
COc1cc2sc(-c3ccc(S(C)(=O)=O)cc3)c(-c3ccc4c(c3)OCO4)c2cc1OC,?,.,-28,-18%,.,2.8µM*
COc1cccc(CCNC(=O)c2cnc3sc(N4CCCC4)nn3c2=O)c1,-29%,.,-10,?,1%[46.1 µM],.
CCc1ccc(-c2cc3c(=O)n(CC(=O)NCCN4CCCCC4C)nc(C)n3n2)cc1 (stereo not given),-15%,16%[46.1 µM],-7,-10%,?,11µM*
